# Only some compounds are listed: those with a hit (about 5.4% of all), similar ones and a draw of the others.
# p53 reactivation: qHTS assay for re-activators of p53 using a Luc reporter; Potency, µM (top dose mostly 92.2 µM), for inactives: at the top dose activity change, positive = activation, hits mostly activators; H1299 p53-A138V BP100-luciferase reporter, luminescence, 24 h; 0.063% of 320,000 active; AID 504706, 2011; further: potency means the concentration at half of the fitted maximal effect; % of control where 0% means no effect; nearly all actives have a fitted effect of over 45% in size
#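 H1299 (p53-null), stable ts p53-A138V + BP100-Luc; 1000 cells/well, Opti-MEM/10% FBS; cpd 4 pt, 1:5; 24 h, 37 deg C, 5% CO2; detection reagent 10 min RT; luminescence.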
# RORg inh: qHTS for inhibitors of ROR gamma transcriptional activity | Drosophila S2 Gal4-RORgamma UAS-luciferase reporter, 20 h | Potency, µM (highest dose often 53.6 µM), for inactives: top-dose activity change, negative = inhibition, usual class: inhibitors | Nuclear receptor ROR-gamma (Mus musculus), P51450 | 5.4% of 310,000 active; further: potency means the concentration at half of the fitted maximal effect; on the % scale 0 is the no-effect control and ±100 the full control effect; nearly all actives have a fitted effect of over 60% in size
#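 A Gal4/UAS one-hybrid system in insect cells: metallothionein-promoter Gal4–ROR gamma fusion plus Photinus luciferase reporter. Copper sulfate 700 uM final, 20 hr ambient incubation, luminescent detection after 10 min with reagent.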
# Six1-Eya2 inh: qHTS Assay for Inhibitors of the Six1/Eya2 Interaction | 0.56% of 360,000 active | activity change, % (test concentration not listed) | AlphaScreen GST-Six1/His-Eya2 binding, biochemical; stronger effect = lower value | Homeobox protein SIX1 (Homo sapiens) + Protein phosphatase EYA2 (Homo sapiens), …; in the data active means activity change below about -65%; inconclusive means mostly about -30% to -63%; further: on the % scale 0 is the no-effect control and ±100 the full control effect
#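 Homogeneous AlphaScreen proximity assay pairing GST-Six1 with His-tagged Eya2 (added as 5X mix: 250 nM and 500 nM) in 50 mM Tris pH 8.0, 300 mM NaCl, 1 mM TCEP. Glutathione donor and nickel acceptor beads; 1 h, 37 °C, dark.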
# CtBP-E1A blk: qHTS Assay for Inhibitors of the CtBP/E1A Interaction; AlphaScreen GST-E1A/His-CtBP binding, 1536-well; stronger effect = lower value; activity change, % (concentration not given with the values); 0.49% of 340,000 active; AID 651724, 2012; in the data active means activity change below about -65%; inconclusive means mostly about -30% to -63%; further: on the % scale 0 is the no-effect control and ±100 the full control effect
#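 In 5 uL wells, 23 nL compound meets equimolar GST-E1A and His-CtBP (5X stock 125 nM each) for 2 h, 37 °C. Beads (5X, 50 ug/mL) then 1 h, 37 °C, dark.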
# VP16 counter: VP16 counterscreen qHTS for inhibitors of ROR gamma transcriptional activity; Drosophila S2 Gal4-VP16 UAS-luciferase, luminescence, 20 h; Potency, µM (titrated, usually from 53.6 µM), for inactives: top-dose activity, negative = inhibition, usual class: inhibitors; 3.5% of 310,000 active;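 further: Gal4-VP16 expression switched on by copper sulfate through the metallothionein promoter; potency means the concentration at half of the fitted maximal effect; on the % scale 0 is the no-effect control and ±100 the full control effect; nearly all actives have a fitted effect of over 50% in size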
# The depositor's hits bear a star; ? = inconclusive; . = no result shown; [ ] = another dose, or the depositor's remark. Unless noted, the call rests on the fitted dose curve; in most records, active means well fitted curve in the direction sought with a large enough effect; inconclusive means small, poorly fitted or top-dose-only effect, or another doubt; inactive means no such curve, though single readings can be large; an effect the other way counts as inactive or inconclusive.
SMILES,p53 reactivation,RORg inh,Six1-Eya2 inh,CtBP-E1A blk,VP16 counter
Cn1c(/N=C/c2cccs2)nc2ccccc21,-1.2%,-5.9%,1.0,3.5,-6.5%
O=C(CCCSc1ccccc1)Nc1nc(-c2ccccn2)cs1,7.3%,10µM*,-0.1,-17.7,?
Cc1cc(C)c2cc(C#N)c(NCCNC(=O)c3cccnc3)nc2c1,.,.,-2.1,4.3,.
CN1/C(=C\C=Nc2ccc3ccccc3c2)C(C)(C)c2ccccc21,11.4%,3.16µM*,.,.,4.47µM*
Cn1nnc(NC(=S)NC(=O)c2cccc3c(Br)cccc23)n1,8.9%,0.891µM*,-1.2,2.9,2.82µM*
N#Cc1c2c(c(-c3ccccc3Cl)[nH]c1=S)CCCC2,4.1%,15.8µM*,-3.4,-0.6,15.8µM*
O=c1c2cc(Br)ccc2nc(-c2ccccc2)n1O,11.8%,?,-1.9,.,?
CC(C)c1ccc(N2C(=NC(=O)C3CC3)SC3CS(=O)(=O)CC32)cc1 (stereo not drawn),-2.6%,10.0%,3.5,-7.6,?
C#CCn1cc(/C=N/NC(=O)c2cc3ccccc3o2)c2ccccc21,9.4%,17.8µM*,-0.8,-5.0,?
CCCC(=O)NC(=S)Nc1cccc(NC(=O)c2ccccc2Cl)c1,-2.2%,?,-5.0,5.0,?
COc1ncc2ncc(=O)n(C[C@H]3CCCO3)c2n1,.,-18.1%,.,.,-0.3%
O=C(Nc1ccc(-c2nc3ccccc3s2)c(O)c1)C1=COCCO1,?,0.501µM*,1.2,5.7,?
CC(C)c1ccc(C(C)NC(=S)NC2CCCCC2)cc1 (stereo not drawn),6.8%,1.41µM*,-11.3,-6.0,2.82µM*
c1ccc(-c2nc3nonc3nc2-c2ccccc2)cc1,-27.0%,11.2µM*,-26.3,?,?
COc1cccc2oc(-c3ccccc3)cc(=O)c12,.,11.2µM*,.,.,?
COc1cc(OC)cc(C(=O)N2CCN(C3CCC(C)CC3)CC2)c1 (stereo not drawn),.,.,-3.6,6.6,.
CC(C)c1ccc(C2CC(c3ccc(Br)cc3)=NN2C(N)=S)cc1 (stereo not drawn),?,1.78µM*,-12.9,-23.2,5.62µM*
Cc1cc(C)n(-c2ncc3c(n2)N(CCO)CCOC3=O)n1,3.3%,3.7%,-0.5,.,3.9%
COc1ccc(S(=O)(=O)/N=C2\C=C(Nc3ccc(O)cc3)C(=O)c3ccccc32)cc1,-15.6%,10µM*,?,-87.5*,5.62µM*
COc1cccc(CN2CCN(Cc3ccco3)CC2)c1,4.9%,-2.8%,-5.9,-0.7,1.4%
O=C(O)Cc1ccc(NC(=S)NCc2ccco2)cc1,-9.6%,1.8%,-2.0,3.6,-16.7%
CC(=O)c1c(C)[nH]c(=S)c(C#N)c1-c1ccc(Cl)cc1,12.5%,?,2.6,3.2,?
CC1=CC(C2CC(=O)N(c3ccc(C)cc3)C2=O)CC2C(=O)N(c3ccc(C)cc3)C(=O)C12 (stereo not drawn),-3.2%,36.2%,12.9,0.9,-10.7%
O=C(N/N=C/c1cccc2ccccc12)c1cc2ccccc2o1,.,.,-19.8,-21.5,.
C=COCCNC(=S)Nc1cccc(Cl)c1,-3.6%,6.31µM*,-6.6,-15.9,?
CC1=CC(C)(C)NC(=S)N1c1cccc(Cl)c1,.,.,3.1,-1.6,.
COc1ccc(C2C(C(=O)NCCCN3CCOCC3)c3ccccc3C(=O)N2c2ccc(OC)cc2)cc1 (stereo not drawn),-3.7%,-15.6%,3.5,2.4,6.6%
CCC12C=C(/C=C/c3ccccc3)C(CC)(C1)C(c1ccccc1)CC2=O (stereo not drawn),.,-18.4%[10 µM],.,.,-5.8%[10 µM]
COc1cccc([C@@H]2Oc3ccc(OC)cc3C(=O)[C@H]2OC(=O)NCCOc2ccccc2)c1,.,15.3%,.,.,8.3%
